# Values without a mark were called inactive.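 How the source made its calls: active = AUC reduced over 20% with Padj below 0.05 in at least 2 of 3 replicates; inactive = otherwise.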
# Assays:
# Experiment in all cases: growth AUC relative to DMSO control (median of replicates) (fraction); higher = more growth (less inhibition), active = hit call of the paper
# Conditions in all cases: 20 µM; 24 h
# [1] = test system: Akkermansia muciniphila
# How it was run: (§1)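 Starting at OD600 0.05, gut bacterial monocultures in mGAM were grown anaerobically at 37 °C with 20 µM compound (1% DMSO) under pierced gas-permeable seals. OD600 was read every hour for 24 h, and the lowest OD of each curve was set to 0. Area under the growth curve was normalised to the plate median of solvent-only wells, or to row and column medians on the industrial chemical plate, and the median of three biological replicates grown on separate days is given.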
# [2] = test system: Bacteroides caccae
# How it was run: as §1
# [3] = test system: Bacteroides clarus
# How it was run: as §1
# [4] = test system: Bacteroides dorei
# How it was run: as §1
# [5] = test system: Bacteroides stercoris
# How it was run: as §1
# [6] = test system: Bacteroides thetaiotaomicron
# How it was run: as §1
# [7] = test system: Bacteroides uniformis
# How it was run: as §1
# [8] = test system: Bifidobacterium longum subsp. longum
# How it was run: as §1
# [9] = test system: Clostridium difficile
# How it was run: as §1
# [10] = test system: Collinsella aerofaciens
# How it was run: as §1
# [11] = test system: Coprococcus comes
# How it was run: as §1
# [12] = test system: Escherichia coli ED1a
# How it was run: as §1
# [13] = test system: Escherichia coli IAI1
# How it was run: as §1
# [14] = test system: Eubacterium rectale
# How it was run: as §1
# [15] = test system: Fusobacterium nucleatum subsp. animalis
# How it was run: as §1
# [16] = test system: Lactobacillus gasseri
# How it was run: as §1
# [17] = test system: Lactobacillus paracasei
# How it was run: as §1
# [18] = test system: Odoribacter splanchnicus
# How it was run: as §1
# [19] = test system: Parabacteroides distasonis
# How it was run: as §1
# [20] = test system: Parabacteroides merdae
# How it was run: as §1
SMILES,growth AUC [1],growth AUC [2],growth AUC [3],growth AUC [4],growth AUC [5],growth AUC [6],growth AUC [7],growth AUC [8],growth AUC [9],growth AUC [10],growth AUC [11],growth AUC [12],growth AUC [13],growth AUC [14],growth AUC [15],growth AUC [16],growth AUC [17],growth AUC [18],growth AUC [19],growth AUC [20]
C#CCN1CC(=O)N(COC(=O)C2C(C=C(C)C)C2(C)C)C1=O (mixture of isomers),0.804,0.949,0.936,0.96,0.986,0.952,0.962,0.949,0.997,1.02,0.982,0.991,0.968,0.805,0.945,0.994,0.997,0.958,0.996,0.927
S=C1NCCN1,1.05,0.998,0.998,1.06,1.13,1.01,1.03,0.947,1.05,1.02,1.02,1.01,1.01,1.04,1.08,1.02,0.923,1.04,1.05,1.04
O.[Br-].[Br-].c1cc[n+]2c(c1)-c1cccc[n+]1CC2,0.784,0.612 (active),0.992,0.996,1.01,1.01,0.984,1.02,0.912,0.995,0.988,1.03,0.95,1.21,0.996,1.11,1.01,0.937,0.781 (active),0.967
CCOP(=S)(OCC)SCSCC,1.1,0.955,0.991,0.969,0.942,0.997,0.986,1.01,1.01,1.01,0.985,0.987,0.956,1.17,0.99,0.97,0.952,0.984,0.921,0.947
ClC1=C(Cl)[C@]2(Cl)C3CC=CC3[C@@]1(Cl)C2(Cl)Cl (stereo not given in full),0.898,1.03,0.999,0.992,0.973,0.981,0.971,0.994,0.997,0.965,0.942,0.99,1.01,0.951,0.846,0.989,1.03,0.987,1.04,0.984
O=c1oc2ccccc2c(O)c1C1CC(c2ccc(-c3ccc(Br)cc3)cc2)Cc2ccccc21 (stereo not given),0.966,0.91,0.335 (active),0.89,0.00883 (active),0.788 (active),0.86,0.647 (active),0.263 (active),0.911,0.856,0.998,1,0.567 (active),0.96,0.652 (active),0.714 (active),0.99,0.126 (active),0.00968 (active)
CC(C)C(C(=O)OC(C#N)c1cccc(Oc2ccccc2)c1)c1ccc(Cl)cc1 (stereo not given),0.88,0.977,1,0.935,1.1,1.02,0.986,0.765,1.01,0.903,1,1.01,0.963,0.901,1.02,0.9,1.11,0.893,1.01,0.974
CNC(=O)Oc1ccccc1OC(C)C,0.914,0.993,0.977,1.01,1.01,0.975,0.979,0.996,0.986,0.955,0.974,0.986,0.982,0.952,0.994,0.892,0.982,1.02,1.01,0.981
CCC(=O)Nc1ccc(Cl)c(Cl)c1,0.797,1,0.978,1.03,0.972,0.988,0.969,0.837,1.03,0.999,1,0.943,0.99,0.992,0.87,0.979,0.922,0.943,0.994,0.995
CS(=O)(=O)c1ccc(C(=O)C2C(=O)CCCC2=O)c([N+](=O)[O-])c1,0.895,0.986,0.946,0.977,0.979,0.972,0.965,0.965,0.986,0.972,0.966,1,0.985,0.882,0.97,1.04,1.02,0.736,0.998,0.948
CNC(=O)O/N=C(\SC)C(=O)N(C)C,1.01,0.999,0.967,1.05,1.05,0.993,1.01,0.957,0.965,0.999,0.971,0.985,0.987,1,0.979,1.09,0.883,0.975,0.99,0.973
CCCOCC(=Nc1ccc(Cl)cc1C(F)(F)F)n1ccnc1,1.03,0.955,0.919,0.982,1.16,0.934,0.913,1.03,0.922,0.941,0.505 (active),0.994,0.995,0.382 (active),1.11,0.894,0.938,0.932,0.746 (active),0.894
CCSCCSP(=S)(OC)OC,1.09,1.02,0.996,0.996,1.07,0.992,1.01,1.03,1.03,1.09,1.1,1.01,1,0.899,1.05,1.06,1.01,1.07,1.05,0.988
CC(Oc1cc(Cl)c(Cl)cc1Cl)C(=O)O (stereo not given),0.958,1,0.949,0.979,0.973,0.99,0.987,0.787,1.02,1.01,0.987,0.978,0.953,0.964,0.889,1.04,1,1.02,0.955,0.986
CC1(C)CN=C(NN=C(/C=C/c2ccc(C(F)(F)F)cc2)/C=C/c2ccc(C(F)(F)F)cc2)NC1,0.911,0.961,0.979,1.03,0.902,1.03,0.991,0.998,0.972,1.09,1,0.992,1.04,1.04,1.06,0.935,0.903,1.04,1.06,0.989
Cc1ccc(NC(=O)N(C)C)cc1Cl,0.946,1.04,0.989,1.01,0.954,1,0.976,0.827,1.01,0.989,0.996,0.985,0.982,0.965,0.916,1.12,0.954,1.02,1.05,0.972

# Source: the supplement of paper PMC12669032
